Compound activity: PubChem BioAssay, National Center for Advancing Translational Sciences (NCATS)
Shown is part of a subset that was picked to be rich in hits.
CBFb RUNX1 block – inhibitors of human CBF-beta and RUNX1 interaction | Potency, µM (doses to about 59.8 µM), actives largely listed as inhibitors | AlphaScreen CBFb-His/RUNX1-biotin binding, biochemical | 230,000 tested, under 10 active | Q01196+Q13951; active = well fitted curve in the direction sought with a large enough effect; inconclusive = small, poorly fitted or top-dose-only effect, or effect the other way, or another doubt; inactive = no such curve, though single readings can be large or run the other way
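CBF-beta (His) and RUNX1 (biotin), 30 nM each; 20 min preassociation; + compound, 15 min; + beads 50 ng each (Ni, streptavidin), 90 min; RT; AlphaScreen read.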
MBNL1-CUG inh – inhibitors of human MBNL1 binding to CUG repeat RNA. Potency, µM (highest dose often 57.5 µM), usual class: inhibitors. Q9NR56. 0.036% of 280,000 active. TR-FRET MBNL1-His/biotin-(CUG)12 binding, 665/545 ratio; active = well fitted inhibition curve with a large enough effect in the signal ratio, with a control signal flat, not every such curve was filed as active; inconclusive = small, poorly fitted or top-dose-only effect, or effect the other way, or a change in a side signal; inactive = no such curve, though single readings can be large or run the other way; the % refers to the signal ratio
Target sequence (Q9NR56 whole entry, looked up): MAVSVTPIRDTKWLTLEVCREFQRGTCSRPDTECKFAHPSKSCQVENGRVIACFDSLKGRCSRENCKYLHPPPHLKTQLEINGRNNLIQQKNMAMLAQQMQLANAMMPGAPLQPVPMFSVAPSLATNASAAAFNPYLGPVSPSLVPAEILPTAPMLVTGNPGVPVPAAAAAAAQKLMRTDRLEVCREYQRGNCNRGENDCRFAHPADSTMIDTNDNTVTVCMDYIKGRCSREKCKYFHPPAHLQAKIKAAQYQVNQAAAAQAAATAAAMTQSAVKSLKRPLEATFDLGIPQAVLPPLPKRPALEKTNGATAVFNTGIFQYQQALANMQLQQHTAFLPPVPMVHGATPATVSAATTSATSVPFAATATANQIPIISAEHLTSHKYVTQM
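TR-FRET between His-tagged MBNL1 and biotin-(CUG)12 RNA, detected with Tb anti-His antibody (0.055 ng/ul) and streptavidin-XL665 (5 nM), 60 min at room temperature. Compounds titrated 92 nM to 58 uM; 665/545 nm ratio normalized to buffer and complex controls.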
MLL CXXC-DNA inh – MLL CXXC-DNA interaction inhibition | 0.037% of 290,000 active | MLL-CXXC / FITC-HOXA9 DNA fluorescence polarization | Q03164 | Potency, µM (top dose mostly 115 µM), hits mostly inhibitors; active = well fitted inhibition curve with a large enough effect in the polarisation, with a control signal flat, not every such curve was filed as active; inconclusive = small, poorly fitted or top-dose-only effect, or effect the other way, or a change in a side signal; inactive = no such curve, though single readings can be large or run the other way; the % refers to the polarisation
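Steps: dispense CXXC domain solution (7 uM) → pin compounds or unlabeled HOX-A9 DNA control → 5 min ambient → add FLSN-HOX-A9 solution (50 nM) → spin → 30 min ambient → fluorescence polarization. Tris pH 7.5/NaCl/DTT/BSA buffer.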
Menin MLL FP FL – displaces fluorescein MLL peptide from human menin; Fluorescence polarization, fluorescein-MLL peptide displacement from menin; FP activity change, % at 61.4 µM; 290,000 tested, under 10 active; active = well fitted curve in the direction sought with a large enough effect in the polarisation, not every such curve was filed as active; inconclusive = small, poorly fitted or top-dose-only effect, or effect the other way, or a change in a side signal; inactive = no such curve, though single readings can be large or run the other way; the % refers to the polarisation
Menin MLL FP TR – displaces Texas Red mutant MLL peptide from human menin. 0.23% of 270,000 active. Potency, µM (highest dose often 61.6 µM), actives largely listed as inhibitors. Menin + Texas Red MLL mutant peptide, fluorescence polarization; active = well fitted inhibition curve with a large enough effect in the polarisation, with a control signal flat, not every such curve was filed as active; inconclusive = small, poorly fitted or top-dose-only effect, or effect the other way, or a change in a side signal; inactive = no such curve, though single readings can be large or run the other way; the % refers to the polarisation
Of the large screens only hits and unclear results are named; the others gave an inactive call.

CN(c1ccccc1)S(=O)(=O)c1ccc(NC(=O)c2ccc(-c3ccccc3)cc2)cc1	Menin MLL FP TR 28µM
COc1cc(/C=N/NC(=O)C2c3ccccc3Oc3ccccc32)ccc1O	Menin MLL FP TR 2.8µM
CCc1cccc(NC(=O)CCCCCC2NC(=O)NC2C)c1 (centres undefined)	MBNL1-CUG inh 0.1µM (no result: CBFb RUNX1 block)
O=C(NC1CC1)c1ccc(COc2ccc(F)cc2)o1	none
CCN1C(C)=C(C)S/C1=C1\SC(=S)N(NC(C)=O)C1=O	MBNL1-CUG inh inconclusive
CC1(C)Cc2c(c(-c3ccccc3)[nH]c(=O)c2C#N)CS1	none
COc1ccc2nc(C)cc(N/N=C/c3cccc(OC)c3O)c2c1	MBNL1-CUG inh inconclusive, MLL CXXC-DNA inh inconclusive (no result: CBFb RUNX1 block)
NS(=O)(=O)c1cccc(NS(=O)(=O)c2ccc(/C=C/C(=O)OCC(=O)c3ccc(Br)cc3)cc2)c1	Menin MLL FP TR 28µM
CC1(C)Cc2c(c(-c3ccco3)[nH]c(=O)c2C#N)CS1	Menin MLL FP FL inconclusive, Menin MLL FP TR 25µM
CCOC(=O)C1=C(CSc2nc(-c3ccccc3)ccc2C#N)OC(N)=C(C#N)C1c1ccc(OC)cc1 (centres undefined)	Menin MLL FP FL inconclusive, Menin MLL FP TR 14µM
O=C(N/N=C\C=C\c1ccc2c(c1)OCO2)C1COc2cc3ccccc3cc2O1 (centres undefined)	Menin MLL FP TR 20µM
O=c1c(CCc2ccccc2)nc2cnc(N3CCOCC3)nc2n1Cc1ccc(F)cc1	none (no result: CBFb RUNX1 block, MBNL1-CUG inh, MLL CXXC-DNA inh)
Cc1oc(-c2ccc(Cl)cc2)nc1CS(=O)CC(=O)NC1CCCC1 (centres undefined)	none (no result: CBFb RUNX1 block, Menin MLL FP FL, Menin MLL FP TR)
CN(CC(=O)Nc1ccc(Cl)c(Cl)c1)C1CCCCC1	none (no result: CBFb RUNX1 block)
Cc1nc(N/N=C/c2ccc(O)cc2O)cc(N2CCOCC2)n1	MBNL1-CUG inh inconclusive, Menin MLL FP TR inconclusive (no result: CBFb RUNX1 block)
COc1cccc(/C=C2\SC(=S)N(CCCC(=O)Nc3cc(C)on3)C2=O)c1	Menin MLL FP FL inconclusive, Menin MLL FP TR inconclusive (no result: CBFb RUNX1 block)
Cc1ccc(Nc2nc(Nc3ccc(C)cc3)nc(SC3=NCCS3)n2)cc1	Menin MLL FP TR 40µM
COc1ccc(C(=O)NNC(=O)C(Cc2ccc(O)cc2)NC(=O)c2ccccc2NC(=O)c2ccc(OC)cc2)cc1 (centres undefined)	MBNL1-CUG inh inconclusive, Menin MLL FP TR inconclusive
COc1ccccc1NC(=O)Cn1nnc(-c2ccccc2NS(=O)(=O)c2ccccc2)n1	Menin MLL FP TR inconclusive
CC(C)N1CC2=C(OC(N)=C(C#N)C2c2cccnc2)/C(=C/c2cccnc2)C1 (centres undefined)	Menin MLL FP TR 25µM
CC(=O)N1CCN(c2ccc(NCc3ccc(C)s3)cc2)CC1	none
CC1=NN(c2cccc(F)c2)C(=O)/C1=C/c1ccc(N(C)C)cc1	MLL CXXC-DNA inh inconclusive, Menin MLL FP TR 22µM (no result: CBFb RUNX1 block)
COc1ccccc1NC(=O)Cn1nnc(-c2ccccc2NC(=O)c2cc3ccccc3oc2=O)n1	Menin MLL FP TR 20µM
COc1ccc(C)cc1N	none (no result: MBNL1-CUG inh, MLL CXXC-DNA inh, Menin MLL FP FL, Menin MLL FP TR)
O=C(Nc1ccccc1-c1nc2ccccc2[nH]1)c1ccc(S(=O)(=O)N2CCCCC2)cc1	Menin MLL FP TR 10µM
COc1cc(C(=O)NC(=S)NNC(=O)[C@H]2C[C@@H]2c2ccccc2)cc(OC)c1OC	none (no result: Menin MLL FP TR)
Cc1ccccc1Nc1nc(Nc2ccccc2C)nc(SC2=NCCS2)n1	CBFb RUNX1 block inconclusive
NC(=O)CC1Nc2cccc3cccc(c23)NC1=O (centres undefined)	none
CC(=O)Oc1ccc(C(=O)Nc2cccc(NC(=O)c3ccco3)c2)cc1	none (no result: CBFb RUNX1 block)
COc1ccc(OC)c(N)c1	Menin MLL FP TR 25µM
Cc1cccc([C@@H]2[C@@H]3C(=O)N(Cc4ccccc4)C(=O)[C@@H]3[C@]3(Cc4ccc(Cl)cc4)C(=O)N(c4ccc(Br)cc4)C(=O)N23)c1	Menin MLL FP TR 20µM (no result: CBFb RUNX1 block)
CC(=O)NN1C(=O)/C(=C2/Sc3ccc(Cl)cc3N2C)SC1=S	Menin MLL FP TR 35µM (no result: CBFb RUNX1 block)
COC(=O)c1oc2ccc(Br)cc2c1NC(=O)c1ccccc1	Menin MLL FP TR 28µM
O=S(=O)(Nc1ccc(-c2nc3cccnc3s2)cc1)c1cccs1	Menin MLL FP TR 22µM
CCCc1cc(=O)oc2cc(OC(C)C(=O)NCC3CCC(C(=O)O)CC3)c(Cl)cc12 (centres undefined)	none (no result: CBFb RUNX1 block)
CC(=O)Nc1ccc(NC(=O)c2ccc(NC(=O)c3ccccc3)cc2)cc1	none (no result: CBFb RUNX1 block, Menin MLL FP FL, Menin MLL FP TR)
COC(=O)c1ccc(NC(=S)NC(=O)c2cc(-c3ccccc3)nc3ccccc23)cc1	Menin MLL FP TR 13µM
CCCCCCOC(=O)C[N+](C)(C)CCOC1CC2CCC1(C)C2(C)C (centres undefined)	Menin MLL FP TR 16µM
N=C1SC(c2ccccc2)C(=O)N1c1ncc(Cc2ccccc2Cl)s1 (centres undefined)	Menin MLL FP TR 14µM
O=C(O)C1C2C=CC(C2)C1C(=O)Nc1ccc2c(c1)OCCO2 (centres undefined)	none
CCn1c2ccccc2c2cc(/C=N/NC(=O)c3ccccc3)ccc21	Menin MLL FP TR 25µM
COc1ccc(N2CCN(CC(O)COC(c3ccccc3)c3ccccc3)CC2)cc1 (centres undefined)	none (no result: CBFb RUNX1 block)
COc1ccc(-c2nn(-c3ccccc3)cc2/C=N/NC(=O)c2cccc(S(=O)(=O)Nc3ccccc3Cl)c2)cc1	Menin MLL FP TR 16µM (no result: MBNL1-CUG inh)
CCCCC(=O)OCC(=O)[C@]1(O)Cc2c(O)c3c(c(O)c2[C@H](OC2CC(NC(=O)C(F)(F)F)C(O)C(C)O2)C1)C(=O)c1c(OC)cccc1C3=O (some centres undefined)	Menin MLL FP TR 28µM (no result: CBFb RUNX1 block, MBNL1-CUG inh)
COc1ccc(C(=O)COC(=O)/C=C/c2ccc(S(=O)(=O)Nc3cccc(S(N)(=O)=O)c3)cc2)cc1	MBNL1-CUG inh inconclusive, Menin MLL FP TR inconclusive
Cc1ccc(-c2nc3ccccc3s2)cc1NC(=S)NC(=O)/C=C/c1ccco1	Menin MLL FP TR inconclusive
O=C(CCCN1C(=O)c2ccccc2C1=O)Nc1cccnc1	none
O=C(Cn1cc(C(F)(F)F)ccc1=O)Nc1ccccc1	none (no result: MBNL1-CUG inh, Menin MLL FP TR)
COc1ccc(N2CCN(C(=O)c3cc(=O)c4cc(C)ccc4o3)CC2)cc1	Menin MLL FP TR inconclusive (no result: CBFb RUNX1 block)
N#Cc1ccc(-c2csc(NC(=O)c3ccc(S(=O)(=O)N4CCc5ccccc5C4)cc3)n2)cc1	Menin MLL FP TR 11µM
N#CCCn1c(=O)c(-c2ccc(Cl)cc2)nc2cnc(Nc3ccccc3)nc21	Menin MLL FP FL inconclusive, Menin MLL FP TR 10µM (no result: CBFb RUNX1 block, MBNL1-CUG inh, MLL CXXC-DNA inh)
COc1ccc(N2CCN(C(=O)c3cc(=O)c4cc(C)cc(C)c4o3)CC2)cc1	Menin MLL FP TR 11µM (no result: CBFb RUNX1 block)
COc1ccc(N2CCN(CC(O)COc3cc(C)cc(C)c3)CC2)cc1 (centres undefined)	none (no result: CBFb RUNX1 block)
CC1NC(=O)NC1CCCCC(=O)O (centres undefined)	none
COc1ccc2cc3cc(C(=O)NCCCN4CCOCC4)oc3nc2c1	MBNL1-CUG inh inconclusive, Menin MLL FP TR 28µM
CSc1ccccc1NC(=O)c1cccc(S(=O)(=O)N2CCN(C)CC2)c1	none (no result: CBFb RUNX1 block, Menin MLL FP FL, Menin MLL FP TR)
C=CCOCC(O)Cn1c(N2CCCC2)nc2c1c(=O)n(C)c(=O)n2C (centres undefined)	none (no result: CBFb RUNX1 block)
CN(C)c1ccc(NC(=O)C2C3C=CC(C3)C2C(=O)O)cc1 (centres undefined)	MBNL1-CUG inh inconclusive, MLL CXXC-DNA inh inconclusive, Menin MLL FP TR 20µM (no result: CBFb RUNX1 block)
